Experimental data reported in ChEMBL document CHEMBL4513216, “Probing the Open Global Health Chemical Diversity Library for Multistage-Active Starting Points for Next-Generation Antimalarials” (ACS Infect Dis, 2020).
In all, about 69,000 compounds went through this assay and about 8,600 (12%) showed an effect of 50% or more. What follows is part of a selection rich in strong results, with near analogues and random picks from the rest.

Tested on: Plasmodium berghei
Assay: Screen against P. berghei liver stage (PbLuc), transformed with Luciferase, at 10uM
Assay type: functional, HepG2
Conditions: tested at 10 uM

SMILES	INHIBITION
CCN1CCN(C)C(=O)C12CCN(Cc1cccc(C)c1)CC2	39.5%
Cc1cccnc1NCCNC(=O)C1CCN(C(=O)N(C)C)CC1	50.2%
Cc1cc(CNc2ccnn2C)ccc1-n1cncn1	62.8%
O=C(Cc1cccnc1)N1CCCC2(CCN(CC3CCOCC3)C2)C1 (stereo unspecified)	18.5%
COCCNC(=O)[C@@H]1C[C@H]2[C@H](CCN2c2cc(OC)ncn2)O1	7.53%
CSc1ccc(C(CNC(C)=O)N2CCc3sccc3C2)cc1 (stereo unspecified)	34.9%
CS(=O)(=O)N1CC2(CCN(CC3CCCCC3)C2)Cc2ccccc21 (stereo unspecified)	48.2%
Cc1noc(C)c1CN1Cc2cn(C)nc2C(COCC2CC2)C1 (stereo unspecified)	48.6%
O=C(NCCc1nncn1C1CC1)c1cc2ccccn2c1	-22.3%
O=C(Cc1ccc2c(c1)CCCC2)Nc1cccnc1N1CCSCC1	53.5%
CNC(=O)[C@@]12CCO[C@@H]1CCN(S(=O)(=O)c1ccccc1C)C2	6.6%
O=c1oc(-c2ccc(F)cc2)nn1CN1CCN(C2CCCC2)CC1	29.4%
c1ccc(-c2cc(CNCCCN3CCCCC3)c3nnnn3c2)cc1	-38.2%
Cc1ccnc(NCCCN2CCc3ccccc32)n1	3.58%
COc1cc(O)ccc1CN1CCN(C2CCc3ccccc3C2)CC1 (stereo unspecified)	37.6%
O=c1[nH]c2nc(N3CCOCC3)ncc2c(=O)n1-c1cccc(F)c1	31.7%
c1ccc(-c2nnc(CN3CCCC3Cn3cncn3)o2)cc1 (stereo unspecified)	-41.6%
CN(Cc1ccccc1)CC(O)Cn1cnc2sccc2c1=O (stereo unspecified)	10.675%
CCOCC1CN(Cc2cnn(C)c2)Cc2nn(C)cc21 (stereo unspecified)	18.2%
COc1cc(CNCCc2cc(F)cc3c2OCOC3)cc(OC)c1	26.6%
Cc1noc(C)c1CN1CCc2ncc(CN(C)C)n2CC1	57.1%
CC(C)[C@@H]1CN(C(=O)C2(c3ccccc3)CCN(C)CC2)C[C@H]1N(C)C	39.4%
CNC(=O)c1sccc1S(=O)(=O)Nc1ccc(C)cc1	61.1%
CN(c1ncnc2sccc12)C1CCCN(c2cccnn2)C1 (stereo unspecified)	7.18%
CCc1ocnc1C(=O)N1CCCC1c1noc(C(C)C)n1 (stereo unspecified)	11.7%
Cn1ccc(CN2CCC(COC3CCCC3)CC2)cc1=O	58%

SMILES	INHIBITION
CCc1nc(C)c(C(=O)N(C)Cc2cnc3ccccn23)o1	10.6%
C=C(C)C(=O)N1CCC(C(=O)c2cc(C)cnc2N)CC1	68.8%
Cc1nc(C(=O)N(C)C2CC(=O)N(Cc3ccccc3)C2=O)cs1 (stereo unspecified)	8.51%
COc1ccc2c(c1)[nH]c1c(N(C)CC3OCCO3)ncnc12	-13.6%
Cc1cc(NCc2ccco2)nc2[nH]nc(N)c12	61%
Cc1nnsc1C(=O)N1C[C@@H]2CC[C@H]1CN(c1cnccn1)C2	4.35%
CNCc1n[nH]c(=O)n1-c1cccc(Cl)c1Cl	25.1%
COCC(=O)N1CCC(c2cncc(-c3cccc(F)c3)n2)CC1	8.72%
CCc1nnc(CNc2ccc(CC(=O)N3CCSCC3)cc2)o1	84.2%
NC(=O)c1ccc(OCCCN2CCC3(CC2)OCCCC3O)cc1 (stereo unspecified)	47.6%
Cc1nccn1-c1ccc(N2CCC(NC(C)C(C)C)CC2)cc1 (stereo unspecified)	25.8%
Cc1cc(CNCC2Cn3nnc(C)c3CO2)oc1C (stereo unspecified)	60%
CN(C(=O)c1ccc(C#N)cc1)C1CCN(c2ccccn2)CC1	-39.5%
Nc1nc(CCNc2ncnc3c2CCN(C(=O)C2CC2)C3)cs1	-66.7%
COCCCN(Cc1ccncc1)C(=O)CSc1ccc(F)cc1	25.8%
O=C(CCC(F)(F)F)N1CCCC(c2ncc[nH]2)C1 (stereo unspecified)	-0.71%
O=C(NCCc1ccccc1)C1CCN(C(=O)Cn2cncn2)C1 (stereo unspecified)	3.48%
Cc1ccc(Cl)cc1NC(=O)C1CSc2ncc(C)c(=O)n2C1 (stereo unspecified)	-34.5%
COCCN(Cc1ccoc1)C(=O)c1ccccn1	11.8%
O=C(c1ccc2[nH]nnc2c1)N1CCC(Nc2cccnn2)CC1	33.3%
COCCC(=O)N1CCc2nc(N3CCOCC3)nc(NC(C)C)c2C1	76.5%
Cc1ccc(Oc2cc(CN)ccn2)cc1C	45.7%
Cc1noc(C2CCN(C(=O)c3cccs3)CC2)n1	21%
COC[C@@]12CCC[C@@H]1CN(C(=O)CN(C)C)C2	56.4%
COCCC(Cc1cccc(Br)c1)C(=O)N(C)C (stereo unspecified)	-28.4%
c1ccc(Cc2nnc(CN3CCCC3Cn3cccn3)o2)cc1 (stereo unspecified)	24%

SMILES	INHIBITION
c1cnnc(N2CCCC2CNCc2nc(-c3cccs3)no2)c1 (stereo unspecified)	31.9%
COc1ccccc1CNC(=O)C[S+]([O-])Cc1cc(C)on1 (stereo unspecified)	-9.19%
O=C1CCC(c2ccc(Cl)cc2)=NN1CN1CCCCCC1	-52.7%
COc1ccc(OC)c(C(O)CNC(=O)Nc2cc(C)nn2C)c1 (stereo unspecified)	10.35%
CCc1[nH]c2c(CNc3nccc(N)n3)cc(C)cc2c1C	37.4%
NC(=O)c1ccc(CNC(=O)Nc2cn[nH]c2)cc1	72.9%
CN1N=C(C(=O)N2CCCC(n3ccnc3)C2)CCC1=O (stereo unspecified)	21.6%
Cc1ccc(-c2nc(CN3CCCC3Cn3cc(C)cn3)no2)cc1 (stereo unspecified)	51.3%
O=C(Cc1cccc(F)c1)N1C[C@H]2CN(Cc3cccnc3)C[C@H]2C1	0.112%
COc1ccc(CCC(=O)N(C)Cc2c(C)nn(C)c2C)cc1	40.9%
COCCOCC(=O)Nc1ccnn1-c1ccc(Cl)cc1	54.6%
O=C(c1ccccc1)N1CCO[C@@H]2CN(c3ncccn3)C[C@@H]2C1	48.2%
CCOC(C)c1nc(CNc2cccc(Cl)c2OC)cs1 (stereo unspecified)	-3.08%
Cn1ccnc1CN1CCN(CC(O)c2ccccc2)CC1 (stereo unspecified)	4.52%
COc1ncccc1CNC(=O)NC1CCCOc2ccccc21 (stereo unspecified)	10%
c1cc(-c2nnc(C3CCCN(CC4CCCCC4)C3)o2)ccn1 (stereo unspecified)	38.8%
CC1CN(CC(=O)Nc2cccnc2)CCN1c1nccs1 (stereo unspecified)	52.7%
Cc1nc(CN2CCCC(C)(CO)C2)no1 (stereo unspecified)	68.1%
O=C(c1ccsc1)N1CCC(c2nnc(C3CC3)o2)CC1	14.3%
O=C(C1CCC1)N1CCN(C(=O)c2cnccn2)[C@H]2CS(=O)(=O)C[C@H]21	23.5%
CS(=O)(=O)c1cncnc1C1CCCN(C(=O)Nc2ccccc2F)C1 (stereo unspecified)	-8.76%
COc1ccc(Br)cc1CN(C)C(C)c1nc(C(C)C)no1 (stereo unspecified)	3.73%
Cc1nc(O)cc(CN2C[C@H](NC(=O)C3CCCC3)[C@@H](C3CC3)C2)n1	-69.6%
CCN(C(=O)COc1nc(Cc2ccc(F)cc2)no1)C1CC1	-50.7%
O=C(CN1CCCC1Cn1cccn1)NCCOc1cccc(F)c1 (stereo unspecified)	48.4%
COCCN1CCC12CCN(C(=O)c1ccc(C)nc1)C2 (stereo unspecified)	54.8%

SMILES	INHIBITION
COCc1ccc(C(=O)N2CC[C@@](O)(COC)C(C)(C)C2)o1	-26.2%
CS(=O)(=O)CCC(=O)N(Cc1c(F)cccc1F)C1CCCC1	55%
NC(=O)C1CCCN1Cc1cccc(NC(=O)c2ccsc2)c1 (stereo unspecified)	-18.4%
CCc1ncc2c(n1)CN(Cc1cnc(C)cn1)CC2	25.2%
NCC(=O)N1CCC(c2ccnc(Nc3cc(C(F)(F)F)ccn3)n2)C1 (stereo unspecified)	19.3%
CN1CCN(c2ccc(C(=O)N3CCCC(c4ncc[nH]4)C3)cc2)CC1 (stereo unspecified)	3.3%
CC(C)N1CCc2ncn(C)c2C1C(=O)N1CCOCC1 (stereo unspecified)	29%
Cc1ccc2c(c1)CCC2NCc1c(C)nn(C)c1N1CCOCC1 (stereo unspecified)	33.8%
Cc1cc(NC(=O)NCC(O)c2ccc(F)c(F)c2)n(C)n1 (stereo unspecified)	21.8%
Cc1nccn1CC1CCCN1CCCc1nc(-c2cccs2)no1 (stereo unspecified)	68.4%
CC[C@@]1(O)CCN(CCCOc2ccc(C(N)=O)cc2)C[C@H]1O	50.5%
O=c1[nH]nc(CCCN2CCOCC2)n1Cc1cccc(F)c1	10.3%
Cn1ccnc1CN1CCCC1Cn1cccn1 (stereo unspecified)	-14%
Cc1ccc(S(=O)(=O)N2CCN(CCCn3ccnc3)CC2)cc1	81%
CCOC(=O)N1CCN(C(=O)c2snnc2-c2ccc(OC)cc2)CC1	4.66%
CCc1nnc(CNC2CCN(c3ncnc4c(C)csc34)CC2)s1	61.3%
Cc1cccnc1CC(C)Nc1ncc(C)c(N(C)C)n1 (stereo unspecified)	27.9%
Cc1cc(C(=O)N2CCC3(CC2)C(=O)N(C)CCN3CC(C)C)c(C)o1	49.4%
c1ccc(CN2CCC3(CC2)CC(Oc2cccnc2)C3)nc1	31.2%
CSc1ncc(CNC(C)c2cnn(-c3ccccc3)c2C)cn1 (stereo unspecified)	36.7%
O=C(NCCNS(=O)(=O)C1CCCCC1)c1ccccc1	15.4%
COCCN1CCC(N(Cc2noc(C3CC3)n2)C(C)=O)C1 (stereo unspecified)	23.4%
O=C(NCc1cnc2n1CCN(Cc1nccs1)C2)c1ccno1	23.1%
